Laboratory results reported in PubChem BioAssay (NCI).
Values joined by “and” are separate entries in the source; they are usually repeats but may differ in a detail not shown here. Equal entries are not always repeated. Compounds without any hit were thinned out: in the full panel of roughly 83,000, 20% have a hit.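 Note: values are percent growth. 100 is the growth of untreated cells, values between 100 and 0 indicate rising inhibition; between -100 and 0 indicates cell death.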 Active and inactive are the calls of the source. Rule for the calls: active = growth percent below 10; inactive = the rest.

Experiments:
Test in all cases: NCI-60 one-dose screen, 48 h (100 = growth as untreated, 0 = no growth, -100 = all killed)
NCI-H23 lung = settings: 10 µM
NCI-H226 lung = settings: 10 µM
NCI-H322M lung = settings: 10 µM
HOP-62 NSCLC = settings: 10 µM
NCI-H460 lung = settings: 10 µM
HOP-92 NSCLC = settings: 10 µM
NCI-H522 lung = settings: 10 µM unless noted
A549/ATCC NSCLC = settings: 10 µM
786-0 renal = settings: 10 µM
COLO 205 colon = settings: 10 µM
DU-145 prostate = settings: 10 µM unless noted
K-562 leukemia = settings: 10 µM
MALME-3M melanoma = settings: 10 µM
MDA-MB-231 breast = settings: 10 µM
RXF 393 renal = settings: 10 µM unless noted
SF-268 CNS = settings: 10 µM
SF-295 CNS = settings: 10 µM
SF-539 CNS = settings: 10 µM
UACC-257 melanoma = settings: 10 µM
M14 melanoma = settings: 10 µM

## CCCC1CCC(=C2C(=O)CCC2=O)O1 (centres undefined)
NCI-H23 lung
  growth: 102% (inactive) and 98.7% (inactive)
NCI-H226 lung
  growth: 102% (inactive) and 108% (inactive)
NCI-H322M lung
  growth: 90.9% (inactive) and 96.9% (inactive)
HOP-62 NSCLC
  growth: 90.6% (inactive) and 101% (inactive)
NCI-H460 lung
  growth: 101% (inactive) and 113% (inactive)
HOP-92 NSCLC
  growth: 103% (inactive)
NCI-H522 lung
  growth: 121% (inactive) and 83.9% (inactive)
A549/ATCC NSCLC
  growth: 110% (inactive) and 97.5% (inactive)
786-0 renal
  growth: 105% (inactive) and 92.9% (inactive)
COLO 205 colon
  growth: 100% (inactive) and 99.2% (inactive)
DU-145 prostate
  growth: 102% (inactive) and 92.3% (inactive)
K-562 leukemia
  growth: 145% (inactive) and 121% (inactive)
MALME-3M melanoma
  growth: 103% (inactive) and 101% (inactive)
MDA-MB-231 breast
  growth: 102% (inactive) and 101% (inactive)
RXF 393 renal
  growth: 103% (inactive) and 97.7% (inactive)
SF-268 CNS
  growth: 100% (inactive) and 107% (inactive)
SF-295 CNS
  growth: 97.3% (inactive) and 89.8% (inactive)
SF-539 CNS
  growth: 92.7% (inactive) and 96.7% (inactive)
UACC-257 melanoma
  growth: 106% (inactive) and 95.3% (inactive)
M14 melanoma
  growth: 100% (inactive) and 74.4% (inactive)

## CCCCCCCCCCSC(=N)N
NCI-H23 lung
  growth: 87.4% (inactive)
NCI-H226 lung
  growth: 99.7% (inactive)
NCI-H322M lung
  growth: 88.7% (inactive)
HOP-62 NSCLC
  growth: 68% (inactive)
NCI-H460 lung
  growth: 23.8% (inactive)
HOP-92 NSCLC
  growth: 21.6% (inactive)
NCI-H522 lung
  growth: 45.6% (inactive)
A549/ATCC NSCLC
  growth: 77% (inactive)
786-0 renal
  growth: 51% (inactive)
COLO 205 colon
  growth: -84% (active)
DU-145 prostate
  growth: 79.9% (inactive)
K-562 leukemia
  growth: 11.1% (inactive)
MALME-3M melanoma
  growth: 81.3% (inactive)
MDA-MB-231 breast
  growth: 13% (inactive)
RXF 393 renal
  growth: 46.1% (inactive)
SF-268 CNS
  growth: 73.9% (inactive)
SF-295 CNS
  growth: 56.4% (inactive)
SF-539 CNS
  growth: 68.4% (inactive)
UACC-257 melanoma
  growth: 29.8% (inactive)

## Cc1nc(N=C(N)N)nc2ccc3ccccc3c12
NCI-H23 lung
  growth: 27.6% (inactive)
NCI-H226 lung
  growth: 25.8% (inactive)
NCI-H322M lung
  growth: -3.99% (active)
HOP-62 NSCLC
  growth: -14% (active)
NCI-H460 lung
  growth: -44.4% (active)
HOP-92 NSCLC
  growth: -25.5% (active)
NCI-H522 lung
  growth: -35.1% (active)
A549/ATCC NSCLC
  growth: 20.6% (inactive)
786-0 renal
  growth: 10.8% (inactive)
COLO 205 colon
  growth: -16.4% (active)
DU-145 prostate
  growth: 5.58% (active)
K-562 leukemia
  growth: -4.93% (active)
MALME-3M melanoma
  growth: -37.8% (active)
MDA-MB-231 breast
  growth: -0.868% (active)
RXF 393 renal
  growth: 4.87% (active)
SF-268 CNS
  growth: -25.4% (active)
SF-295 CNS
  growth: 1.84% (active)
SF-539 CNS
  growth: 4.58% (active)
UACC-257 melanoma
  growth: -9.97% (active)
M14 melanoma
  growth: 4.95% (active)
